Assay outcomes (PubChem BioAssay)
GPR151 activ – activators of human GPR151, primary screen, cell-based, PathHunter beta-arrestin, luminescence | G-protein coupled receptor 151 (Homo sapiens), Q8TDV0 | PathHunter beta-arrestin GPR151 cells | activation, % at 11.2 µM | hit rate 1% among 650,000; in the data active = activation above about 4.9%
Target sequence (Q8TDV0 whole entry, looked up): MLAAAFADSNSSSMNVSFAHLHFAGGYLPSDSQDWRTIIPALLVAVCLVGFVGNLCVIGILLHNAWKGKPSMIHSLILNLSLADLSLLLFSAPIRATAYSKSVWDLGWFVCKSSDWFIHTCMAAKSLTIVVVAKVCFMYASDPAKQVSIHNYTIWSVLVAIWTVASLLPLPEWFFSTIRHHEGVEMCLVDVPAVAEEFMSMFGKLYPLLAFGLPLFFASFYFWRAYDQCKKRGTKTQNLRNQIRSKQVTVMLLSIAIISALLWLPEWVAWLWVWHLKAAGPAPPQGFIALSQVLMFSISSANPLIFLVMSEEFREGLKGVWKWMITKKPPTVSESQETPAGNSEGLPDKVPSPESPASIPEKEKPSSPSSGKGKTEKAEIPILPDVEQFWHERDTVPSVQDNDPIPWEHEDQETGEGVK
TEAD-YAP inh – TEAD-YAP interaction inhibition, primary screen, TEAD-YAP interaction inhibitor project, luminescence, HEK-TIYL cells; AID 1259422, 2018; TEAD-Gal4/YAP UAS-luciferase luminescence; hit rate 1.4% among 640,000; inhibition, % at 9.12 µM; in the data active = inhibition above about 32%
FBW7 activator – FBW7 E3 ligase activators, primary screen, biochemical, AlphaScreen, human. F-box/WD repeat-containing protein 7 (Homo sapiens), Q969H0. AlphaScreen FBW7–phospho-cyclin E peptide binding, activator screen. normalized activity (activation), % at 26.1 µM. hit rate 0.13% among 650,000. AID 1259310, 2017; in the data active = normalized activity above about 1.9%;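 note: purified mutant Fbw7 with reduced substrate affinity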
MITF inh – MITF inhibitors, primary screen, biochemical, AlphaScreen, human. inhibition, % at 2.6 µM. AID 1259374, 2018. hit rate 0.91% among 650,000. Microphthalmia-associated transcription factor (Homo sapiens), O75030. AlphaScreen MITF homodimerization, bead proximity signal; in the data active = inhibition above about 50%
MITF inh conf – MITF inhibitors, retest of hits, confirmation, biochemical, AlphaScreen, triplicate | inhibition, % at 2.6 µM | shares compounds with MITF inh | AID 1259372, 2018 | AlphaScreen MITF homodimerization, biotin/His-MITF beads | hit rate 16% among 4,700;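 active = inhibition above a cutoff derived from the DMSO control wells, cut at about 28% in these data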;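 note: inhibitors lower the bead chemiluminescence by keeping MITF from dimerizing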
AS interf DR – AlphaScreen optical interference compounds, dose response, counter-screen, biochemical, HTS. shares compounds with MITF inh. AlphaScreen optical interference counterscreen, cell-free. IC50, µM. hit rate 6% among 480; call rule not given here
AS interf ctr – AlphaScreen optical interference compounds, counter-screen for MITF inhibitor project, biochemical, triplicate | shares compounds with MITF inh | LysRS AlphaScreen counterscreen, signal interference | inhibition, % at 2.6 µM | hit rate 7.6% among 4,700;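 active = inhibition above a cutoff derived from the DMSO control wells, cut at about 30% in these data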
A number is an active result; i = inactive; nt = not tested or not shown. Shown are actives, neighbours in structure and some others; about 3.5% of the full set was active somewhere.

SMILES	GPR151 activ	TEAD-YAP inh	FBW7 activator	MITF inh	MITF inh conf	AS interf ctr	others
O=C(O)C(O)C(O)C(O)C(O)C(=O)O (centres undefined) (tested in a mixture with another compound)	i	nt	i	i	nt	nt
CC(=O)Nc1ccc(Nc2nc(NCc3cccnc3)nc3c2ncn3-c2ccsc2)cc1	i	i	i	i	nt	nt
COC(=O)c1ccc(NC(=O)CC2(CC(=O)O)CCCC2)cc1	i	i	i	i	nt	nt
O=C(NCC1CCCN(C(=O)c2cccnc2)C1)c1ccc(-c2ccccc2)cc1 (centres undefined)	i	i	i	i	nt	nt
O=C1N(C2Cc3ccccc3C2)C[C@@H]2C[C@@H](c3cccc(OCCO)c3)N3CCC[C@@]123	i	i	i	i	nt	nt
CC(C)C[C@H]1C(=O)N2CCN(C(=O)NC3CCCCC3)C[C@@H]2C(=O)N1C	i	i	i	70.2	71.4	i	AS interf DR=i
O=C(Cn1c(-c2ccccc2)noc1=O)Nc1ccc(N2CCCCCC2)cc1	i	i	i	54	i	i
CN(C)CCN(Cc1ccccc1)Cc1ccc([N+](=O)[O-])cc1	i	i	i	66	i	i
Cc1ccc(/C=N/NC(=O)c2cc(-c3ccccc3)n[nH]2)c(O)c1	i	i	i	i	nt	nt
COc1ccc(OC)c(NC(=O)c2n[nH]n3c2nc(=O)c2ccccc23)c1	i	i	i	i	nt	nt
COc1ccc(OC)c(CN2CCN(Cc3cccnc3)CC2)c1	i	i	i	82	i	i
COc1cc(/C=C(\C#N)C(=O)Nc2cccc(Cl)c2)ccc1OCC(=O)O	i	i	i	i	nt	nt
Cc1sc(NC(=O)c2ccccc2C(=O)Nc2sc(C)c(C)c2C#N)c(C#N)c1C	i	i	i	i	nt	nt
O=C(O)c1ccc(N2C(=O)c3cccnc3C2=O)cc1	i	i	i	i	nt	nt
CC1(C)C2CC=C(CN3CCN(Cc4ccc5c(c4)OCO5)CC3)C1C2 (centres undefined)	i	i	i	64	i	i
OCCNc1cc(-c2cccs2)ncn1	i	i	i	56	53	i	AS interf DR=i
COc1ccc2nc(SCC(=O)Nc3nc(C)c(C)s3)c(C#N)cc2c1	i	i	i	i	nt	nt
Cn1nc(CC(=O)Nc2cccc(O)c2)c2ccccc2c1=O	i	i	i	i	nt	nt
CCCCC(=O)NC(c1cccs1)c1ccc2ccccc2c1O (centres undefined)	i	i	i	i	nt	nt
CCc1ccccc1NC(=O)CSCc1nc(N)nc(Nc2ccccc2C)n1	i	i	i	i	nt	nt
O=C1CSC(=O)N1CC(O)COc1cccc2ccccc12 (centres undefined)	i	i	i	89	i	i
CCN1CCN(CCOCCOc2ccccc2-c2ccccc2)CC1	i	i	i	64	i	i
O=C(NC(=S)NCc1cccnc1)c1cc2ccccc2o1	i	i	i	i	nt	nt
O=C(CCN1C(=O)C2CCCCC2C1=O)N1CCc2ccccc2C1 (centres undefined)	i	i	i	i	nt	nt
COc1ccc(CN2CCN(Cc3cc(OC)c(OC)cc3[N+](=O)[O-])CC2)c(OC)c1	i	i	i	80.0	i	i
SMILES	GPR151 activ	TEAD-YAP inh	FBW7 activator	MITF inh	MITF inh conf	AS interf ctr	others
CCNC(=O)N1CCN(C(c2ccccc2)c2nc(OC)cc(OC)n2)CC1 (centres undefined)	i	i	i	i	nt	nt
COc1ccccc1NC(=O)CNCCN1CCOCC1	i	i	i	86	i	i
CC1=NN(c2ccccc2)C(=O)C1C(c1ccccc1[N+](=O)[O-])C(C#N)C#N (centres undefined)	i	i	i	52	i	i
CC(C)[C@@H]1NC(=O)[C@H]2CN(C(=O)NC3CCCCC3)CCN2C1=O	i	i	i	71.3	68.2	i	AS interf DR=i
COc1cc(OC)c(OC)cc1CN1CCN(Cc2ccc(SC)cc2)CC1	i	i	i	52.1	i	i
CC1=C(C(=O)OC2CCCC2)C(c2ccc(Cl)cc2)NC(=O)N1 (centres undefined)	i	i	i	i	nt	nt
CCCCN1C(=O)S/C(=C/c2ccc(OC)cc2)C1=O	i	i	i	i	nt	nt
CSc1ccc(C2CC(c3cccs3)Nc3ncnn32)cc1 (centres undefined)	i	i	i	i	nt	nt
COc1cccc(CN2CCN(C3CC4CCC3C4)CC2)c1OC (centres undefined)	i	i	i	71	i	i
